Records with an inconclusive call do not appear. The source made the active and inactive calls. The calls were made as follows, unless noted: active = hit-call score of the fitted dose curve at least 0.9, where 1 is the maximum; inactive = score below 0.9.
What was measured:
[1] = biological target: Oxysterols receptor LXR-beta (Homo sapiens) (UniProt P55055); experiment: ATG_LXRb_TRANS: Attagene TRANS-FACTORIAL HepG2 Assay for human Liver X Receptor beta (LXRb) (AID 2282981; active = hit-call score of the fitted dose curve at least 0.9, where 1 is the maximum); conditions: HepG2 Attagene TRANS GAL4-LXRb reporter, mRNA
Oxysterols receptor LXR-beta (Homo sapiens), sequence (P55055 whole entry, looked up, the tested form may be a part): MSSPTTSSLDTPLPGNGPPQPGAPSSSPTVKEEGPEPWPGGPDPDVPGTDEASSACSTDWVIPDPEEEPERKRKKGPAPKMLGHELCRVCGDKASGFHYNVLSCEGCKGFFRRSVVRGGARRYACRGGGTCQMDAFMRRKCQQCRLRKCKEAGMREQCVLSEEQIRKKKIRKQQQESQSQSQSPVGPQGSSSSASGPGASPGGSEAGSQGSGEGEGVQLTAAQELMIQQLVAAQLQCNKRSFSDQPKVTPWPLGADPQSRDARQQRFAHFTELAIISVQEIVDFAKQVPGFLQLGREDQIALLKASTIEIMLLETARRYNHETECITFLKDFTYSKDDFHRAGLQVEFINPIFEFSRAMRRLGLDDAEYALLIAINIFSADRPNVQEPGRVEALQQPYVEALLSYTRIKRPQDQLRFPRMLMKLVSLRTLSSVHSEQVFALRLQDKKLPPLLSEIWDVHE
In short: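 HepG2 cells transiently transfected with multiple reporter transcription units carrying chimeric NR-Gal4 proteins acting on GAL4-UAS reporters; compound exposure 24 h. Reporter mRNA quantified by RT-PCR, 6-FAM labelling, HpaI digestion and capillary electrophoresis; gain of signal versus DMSO.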

[2] = biological target: Hepatocyte nuclear factor 4-alpha (Homo sapiens) (UniProt P41235); experiment: ATG_HNF4a_TRANS: Attagene TRANS-FACTORIAL HepG2 Assay for human Hepatocyte Nuclear Factor 4 alpha (HNF4a) (AID 2282982; active = hit-call score of the fitted dose curve at least 0.9, where 1 is the maximum); conditions: HepG2 HNF4a transactivation reporter, mRNA readout
Hepatocyte nuclear factor 4-alpha (Homo sapiens), sequence (P41235 whole entry, looked up, the tested form may be a part): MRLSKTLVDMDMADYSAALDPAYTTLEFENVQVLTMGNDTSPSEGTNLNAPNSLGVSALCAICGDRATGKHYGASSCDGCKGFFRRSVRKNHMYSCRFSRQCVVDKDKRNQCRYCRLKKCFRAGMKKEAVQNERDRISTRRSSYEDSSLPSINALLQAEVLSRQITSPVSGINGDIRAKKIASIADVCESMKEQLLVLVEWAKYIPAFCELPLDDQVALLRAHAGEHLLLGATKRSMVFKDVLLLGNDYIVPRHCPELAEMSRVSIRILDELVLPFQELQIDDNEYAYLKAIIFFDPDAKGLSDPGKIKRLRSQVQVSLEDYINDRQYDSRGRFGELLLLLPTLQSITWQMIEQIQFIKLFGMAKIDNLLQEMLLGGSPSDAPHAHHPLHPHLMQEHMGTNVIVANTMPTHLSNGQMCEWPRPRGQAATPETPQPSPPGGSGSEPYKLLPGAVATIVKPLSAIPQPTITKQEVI
In short: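 HepG2 cells transiently transfected with multiplexed GAL4-UAS reporter units responsive to chimeric NR-GAL4 proteins; compound exposure 24 h. Reporter mRNA quantified by RT-PCR, 6-FAM labelling, HpaI digestion and capillary electrophoresis; gain of signal versus DMSO baseline.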

[3] = ATG_M_06_TRANS: Attagene TRANS-FACTORIAL HepG2 Assay for M06 Transcription Factor (Internal Marker) (AID 2282983; active = hit-call score of the fitted dose curve at least 0.9, where 1 is the maximum); conditions: HepG2 Attagene TRANS M06 internal marker reporter
In short: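 Internal-marker background readout from a multiplexed TRANS reporter system in HepG2; 24 h dosing; mRNA induction quantified by RT-PCR plus capillary electrophoresis fluorescence; DMSO as negative control and baseline.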

[4] = ATG_M_32_TRANS: Attagene TRANS-FACTORIAL HepG2 Assay for M32 Transcription Factor (Internal Marker) (AID 2282984; active = hit-call score of the fitted dose curve at least 0.9, where 1 is the maximum); conditions: HepG2 Attagene TRANS M32 internal marker reporter
In short: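 HepG2 cells transiently transfected with multiple GAL4-UAS reporter transcription units, dosed for 24 hours; reporter mRNA quantified by RT-PCR, 6-FAM primer extension, HpaI digestion and capillary electrophoresis. Gain-of-signal fitted versus DMSO baseline; internal background-control marker.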

[5] = biological target: Transcriptional activator Myb (Homo sapiens) (UniProt P10242); experiment: ATG_Myb_CIS: Attagene CIS-FACTORIAL HepG2 Assay for human Myeloblastosis (Myb) Proto-Oncogene Transcription Factor (AID 2282986); conditions: HepG2 Attagene CIS-FACTORIAL Myb reporter transcription; actives raise or lower the signal
Transcriptional activator Myb (Homo sapiens), sequence (P10242 whole entry, looked up): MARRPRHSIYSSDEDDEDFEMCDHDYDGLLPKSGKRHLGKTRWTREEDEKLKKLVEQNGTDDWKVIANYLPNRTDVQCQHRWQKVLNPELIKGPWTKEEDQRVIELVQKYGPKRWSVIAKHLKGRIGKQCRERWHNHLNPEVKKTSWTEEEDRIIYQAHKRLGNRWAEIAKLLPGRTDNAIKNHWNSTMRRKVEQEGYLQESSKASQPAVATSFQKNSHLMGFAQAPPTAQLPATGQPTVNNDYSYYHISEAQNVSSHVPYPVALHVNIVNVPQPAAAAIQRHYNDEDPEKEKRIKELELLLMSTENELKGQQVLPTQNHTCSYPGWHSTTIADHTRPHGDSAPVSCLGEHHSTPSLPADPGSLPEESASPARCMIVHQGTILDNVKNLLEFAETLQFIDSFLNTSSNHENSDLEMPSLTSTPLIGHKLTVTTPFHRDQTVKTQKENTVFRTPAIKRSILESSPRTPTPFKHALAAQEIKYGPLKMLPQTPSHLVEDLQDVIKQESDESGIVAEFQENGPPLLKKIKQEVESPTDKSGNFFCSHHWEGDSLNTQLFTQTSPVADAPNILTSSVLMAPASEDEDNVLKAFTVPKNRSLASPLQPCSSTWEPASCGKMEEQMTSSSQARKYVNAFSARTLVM
In short: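 Reporter transcript levels, quantified by fluorescent RT-PCR and capillary electrophoresis, serve as the read-out. Transfected HepG2 cells carrying cis-promoter reporter units are dosed for 24 hours, and curves are fitted bidirectionally against DMSO controls.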

[6] = biological target: Nuclear respiratory factor 1 (Homo sapiens) (UniProt Q16656); experiment: ATG_NRF1_CIS: Attagene CIS-FACTORIAL HepG2 Assay for human Nuclear Respiratory Factor 1 (NRF1) Orphan Gene (AID 2282987); conditions: HepG2 NRF1 cis-element reporter, Attagene multiplex; actives raise or lower the signal
Nuclear respiratory factor 1 (Homo sapiens), sequence (Q16656 whole entry, looked up): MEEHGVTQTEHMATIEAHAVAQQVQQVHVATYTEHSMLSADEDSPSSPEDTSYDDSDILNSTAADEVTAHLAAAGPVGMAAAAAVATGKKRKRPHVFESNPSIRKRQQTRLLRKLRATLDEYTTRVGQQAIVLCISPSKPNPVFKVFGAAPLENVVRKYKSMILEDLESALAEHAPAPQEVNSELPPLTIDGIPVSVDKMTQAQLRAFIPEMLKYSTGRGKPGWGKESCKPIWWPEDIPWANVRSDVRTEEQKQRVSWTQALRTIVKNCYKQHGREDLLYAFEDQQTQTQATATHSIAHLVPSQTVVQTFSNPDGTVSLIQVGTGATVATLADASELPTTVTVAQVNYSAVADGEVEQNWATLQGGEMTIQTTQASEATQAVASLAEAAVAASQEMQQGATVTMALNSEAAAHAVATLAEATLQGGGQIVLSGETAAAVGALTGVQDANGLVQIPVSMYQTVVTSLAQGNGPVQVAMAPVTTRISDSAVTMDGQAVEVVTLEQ
In short: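 Multiplexed cis-reporter assay, HepG2 cells, 24 h treatment. Total RNA → oligo(dT) RT → PCR with reporter-specific primers → 6-FAM primer extension → HpaI cut → CE. Bidirectional fit vs DMSO.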

[7] = ATG_NFI_CIS: Attagene CIS-FACTORIAL HepG2 Assay for human Nuclear Factor I (NFI) (AID 2282989); conditions: HepG2 cis-regulatory reporter, NFI response element transcription; actives raise or lower the signal
In short: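 Endogenous TF activity in HepG2 cells transiently transfected with cis-element-driven multiplexed reporter units, read 24 h after dosing. Reporter mRNA quantified by RT-PCR, 6-FAM labelling, HpaI digestion and capillary electrophoresis; bidirectional fit versus DMSO.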

[8] = biological target: Myc proto-oncogene protein (Homo sapiens) (UniProt P01106); experiment: ATG_Myc_CIS: Attagene CIS-FACTORIAL HepG2 Assay for human Myelocytomatosis (Myc) Proto-Oncogene Transcription Factor (AID 2282990); conditions: HepG2, Attagene cis-reporter transcription factor activity; actives raise or lower the signal
Myc proto-oncogene protein (Homo sapiens), sequence (P01106 whole entry, looked up): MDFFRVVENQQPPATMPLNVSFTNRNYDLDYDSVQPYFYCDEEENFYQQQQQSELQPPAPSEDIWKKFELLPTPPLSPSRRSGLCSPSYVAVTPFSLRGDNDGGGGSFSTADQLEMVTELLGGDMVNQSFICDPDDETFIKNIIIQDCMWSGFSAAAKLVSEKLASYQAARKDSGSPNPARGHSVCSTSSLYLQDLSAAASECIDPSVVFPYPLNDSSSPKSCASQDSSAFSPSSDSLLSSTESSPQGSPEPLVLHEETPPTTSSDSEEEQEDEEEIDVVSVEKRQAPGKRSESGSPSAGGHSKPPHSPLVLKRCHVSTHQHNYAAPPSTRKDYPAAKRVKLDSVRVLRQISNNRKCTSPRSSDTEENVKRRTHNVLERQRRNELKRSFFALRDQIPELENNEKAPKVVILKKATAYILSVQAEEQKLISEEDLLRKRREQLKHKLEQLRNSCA
In short: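 DMSO-normalised, bidirectionally fitted reporter mRNA signal. HepG2 cells transfected with cis reporter constructs, treated 24 h; transcripts detected by RT-PCR, 6-FAM primer extension and CE.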

[9] = ATG_NF_kB_CIS: Attagene CIS-FACTORIAL HepG2 Assay for human Nuclear Factor Kappa B (NF-kB) (AID 2282991); conditions: HepG2 Attagene cis-factorial NF-kB reporter mRNA; actives raise or lower the signal
In short: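 Transient MRTU transfection of human HepG2 liver cells → 24 h chemical exposure → total RNA, oligo(dT) RT → PCR, 6-FAM primer extension, HpaI digest 2 h 37 C → CE fragment analysis. Bidirectional fitting, DMSO negative control.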

[10] = ATG_NRF2_ARE_CIS: Attagene CIS-FACTORIAL HepG2 Assay for human Nuclear Factor Erythroid 2 Related Factor 2 (NFR2) response to Antioxidant Response Elements (ARE) (AID 2282992); conditions: HepG2 Attagene ARE/NRF2 reporter, transcription factor activity; actives raise or lower the signal
In short: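 Cis-factorial assay: transfected HepG2 reporter library, 24 h dosing, mRNA readout via RT-PCR/CE; DMSO-referenced bidirectional analysis.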

[11] = ATG_Oct_MLP_CIS: Attagene CIS-FACTORIAL HepG2 Assay for human Octamer-Binding Transcription Factor (Oct) (AID 2282993); conditions: HepG2 Attagene cis-factorial Oct reporter, mRNA; actives raise or lower the signal
In short: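 HepG2 cells transiently transfected with cis-element-driven reporter transcription units (endogenous TF activity); 24 h compound exposure. Reporter mRNA quantified by RT-PCR, 6-FAM labelling, HpaI digestion and capillary electrophoresis; bidirectional fit versus DMSO baseline.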

[12] = BSK_3C_TissueFactor: BioMAP Diversity Plus: 3C Assay for Tissue Factor Biomarker Activity (AID 2282997); conditions: BioMAP 3C HUVEC, tissue factor biomarker readout; actives raise or lower the signal
In short: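 Endothelial monolayers (human umbilical vein, primary) are dosed, incubated 24 h, and assayed for Tissue Factor by ELISA; DMSO serves as negative control for bidirectional fitting.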

[13] = BSK_3C_uPAR: BioMAP Diversity Plus: 3C Assay for Urokinase-type plasminogen activator receptor (uPAR) Biomarker Activity (AID 2282998); conditions: BioMAP 3C HUVEC, uPAR biomarker ELISA; actives raise or lower the signal
In short: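 Primary human umbilical vein endothelial cells, 3C system; surface uPAR measured by ELISA 24 h after dosing. Cytotoxicity via SRB total protein in parallel cultures; bidirectional fit against DMSO.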

[14] = BSK_3C_VCAM1: BioMAP Diversity Plus: 3C Assay for Vascular cell adhesion molecule 1 (VCAM1) Biomarker Activity (AID 2282999); conditions: BioMAP 3C HUVEC, VCAM1 ELISA, cytokine-stimulated; actives raise or lower the signal
In short: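 Human umbilical vein endothelial cells were dosed with compound for 24 h, after which cell-surface VCAM-1 was quantified by ELISA. Bidirectional curve fitting used DMSO as negative control and activity baseline.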

[15] = BSK_4H_Eotaxin3: BioMAP Diversity Plus: 4H Assay for Eotaxin 3 Biomarker Activity (AID 2283000); conditions: primary human endothelial cells (HUVEC); actives raise or lower the signal;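 also: CCL26 protein level quantified by ELISA in parallel with SRB cytotoxicity check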
In short: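 ELISA quantitation of CCL26 (Eotaxin-3) protein from chemically dosed human vascular endothelial cells at 24 h; increases and decreases both scored relative to DMSO-treated baseline.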

[16] = biological target: Oxysterols receptor LXR-alpha (Homo sapiens) (UniProt Q13133); experiment: ATG_LXRa_TRANS: Attagene TRANS-FACTORIAL HepG2 Assay for human Liver X Receptor alpha (LXRa) (AID 2282980; active = hit-call score of the fitted dose curve at least 0.9, where 1 is the maximum); conditions: HepG2 Attagene TRANS reporter, LXRa transactivation
Oxysterols receptor LXR-alpha (Homo sapiens), sequence (Q13133 whole entry, looked up, the tested form may be a part): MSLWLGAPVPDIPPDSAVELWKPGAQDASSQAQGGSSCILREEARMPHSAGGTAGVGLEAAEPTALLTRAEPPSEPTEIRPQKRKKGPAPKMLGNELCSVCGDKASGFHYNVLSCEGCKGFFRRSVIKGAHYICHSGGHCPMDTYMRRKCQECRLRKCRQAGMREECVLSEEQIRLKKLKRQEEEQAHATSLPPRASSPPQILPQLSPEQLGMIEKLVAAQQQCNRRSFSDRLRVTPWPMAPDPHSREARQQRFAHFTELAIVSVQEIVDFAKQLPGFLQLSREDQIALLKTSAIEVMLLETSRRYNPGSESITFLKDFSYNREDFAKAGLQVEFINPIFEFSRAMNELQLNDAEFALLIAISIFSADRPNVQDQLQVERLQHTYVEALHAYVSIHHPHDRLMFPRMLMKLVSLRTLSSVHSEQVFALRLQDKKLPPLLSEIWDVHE
In short: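 In this multiplexed TRANS system, compounds act on HepG2 cells carrying GAL4-UAS reporter units and a receptor-GAL4 fusion for 24 h. Induced reporter RNA is amplified, fluorescently labelled and sized by capillary electrophoresis, with DMSO as baseline.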

[17] = biological target: Nuclear receptor subfamily 4 group A member 2 (Homo sapiens) (UniProt P43354); experiment: ATG_NURR1_TRANS: Attagene TRANS-FACTORIAL HepG2 Assay for human Nuclear Receptor Related Protein 1 (NURR1) (AID 2282985; active = hit-call score of the fitted dose curve at least 0.9, where 1 is the maximum); conditions: HepG2 Attagene TRANS reporter, mRNA readout
Nuclear receptor subfamily 4 group A member 2 (Homo sapiens), sequence (P43354 whole entry, looked up, the tested form may be a part): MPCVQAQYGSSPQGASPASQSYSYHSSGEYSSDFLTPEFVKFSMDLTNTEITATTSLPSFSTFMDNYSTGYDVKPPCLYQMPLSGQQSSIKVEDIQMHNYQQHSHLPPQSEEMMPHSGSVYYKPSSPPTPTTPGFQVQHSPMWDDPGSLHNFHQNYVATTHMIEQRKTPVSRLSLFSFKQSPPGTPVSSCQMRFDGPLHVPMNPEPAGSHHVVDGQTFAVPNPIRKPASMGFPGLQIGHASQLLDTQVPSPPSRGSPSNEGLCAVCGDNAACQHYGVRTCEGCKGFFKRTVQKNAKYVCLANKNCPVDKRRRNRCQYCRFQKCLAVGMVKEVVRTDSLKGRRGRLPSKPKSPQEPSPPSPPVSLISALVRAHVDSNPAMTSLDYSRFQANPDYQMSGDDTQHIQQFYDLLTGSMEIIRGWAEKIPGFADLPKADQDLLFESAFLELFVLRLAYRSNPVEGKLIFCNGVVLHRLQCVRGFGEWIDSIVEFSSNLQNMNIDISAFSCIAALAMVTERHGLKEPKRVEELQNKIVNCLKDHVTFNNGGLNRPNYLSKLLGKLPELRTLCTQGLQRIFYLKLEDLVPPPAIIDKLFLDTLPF
In short: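 HepG2 cells transiently transfected with GAL4-UAS reporter units and chimeric NR-Gal4 constructs; chemical exposure 24 h. Reporter mRNA quantified by RT-PCR, fluorescent labelling and capillary electrophoresis; gain of signal fitted relative to DMSO baseline.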

[18] = biological target: Cellular tumor antigen p53 (Homo sapiens) (UniProt P04637); experiment: ATG_p53_CIS: Attagene CIS-FACTORIAL HepG2 Assay for human p53 Transcription Factor (AID 2282994); conditions: HepG2 p53 cis-element reporter, Attagene mRNA; actives raise or lower the signal
Cellular tumor antigen p53 (Homo sapiens), sequence (P04637 whole entry, looked up): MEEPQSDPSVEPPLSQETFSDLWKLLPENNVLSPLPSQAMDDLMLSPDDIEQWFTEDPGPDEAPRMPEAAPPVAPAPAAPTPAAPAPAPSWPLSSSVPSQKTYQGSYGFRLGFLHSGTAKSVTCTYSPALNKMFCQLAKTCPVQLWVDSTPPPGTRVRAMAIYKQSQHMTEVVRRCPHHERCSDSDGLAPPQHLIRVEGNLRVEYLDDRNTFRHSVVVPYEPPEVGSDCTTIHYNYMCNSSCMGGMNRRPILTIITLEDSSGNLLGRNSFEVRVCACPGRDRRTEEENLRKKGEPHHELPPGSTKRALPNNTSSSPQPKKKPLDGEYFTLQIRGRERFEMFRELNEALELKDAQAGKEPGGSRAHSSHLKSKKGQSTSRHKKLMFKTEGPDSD
In short: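 Using HepG2 hepatoma cells carrying cis-acting multiplexed reporters, mRNA induction is detected after a 24 h exposure. Gain- and loss-of-signal responses are fitted relative to DMSO-treated cells.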

Measured: AC50

NC(=S)Nc1ccccc1
not listed: [16] | [17] | [18]
inactive: all other assays above

COc1ccc(OC)c(C=O)c1
not listed: [1] | [3] | [12] | [13] | [14] | [15] | [18]
inactive: all other assays above

C[C@H]1O[C@@H](O[C@H]2[C@@H](O)C[C@H](O[C@H]3[C@@H](O)C[C@H](O[C@H]4CC[C@@]5(C)[C@H](CC[C@@H]6[C@@H]5CC[C@]5(C)[C@@H](C7=CC(=O)OC7)CC[C@]65O)C4)O[C@@H]3C)O[C@@H]2C)C[C@H](O)[C@@H]1O
inactive: [1] | [2] | [3] | [17] | [6] | [9] | [10] | [18]
active: [5] 0.0564 µM | [7] 0.171 µM | [8] 23.9 µM | [11] 0.592 µM

ClCCBr
not listed: [1] | [2] | [6] | [12] | [13] | [14] | [15]
inactive: all other assays above

CCCCCCCCCl
not listed: [1] | [4] | [12] | [13] | [14] | [15]
inactive: all other assays above

C[C@H]1CCCC(=O)CCC/C=C/c2cc(O)cc(O)c2C(=O)O1
active: [6] 39.4 µM | [11] 10.7 µM
not listed: [1] | [4] | [12] | [13] | [14] | [15]
inactive: all other assays above

CN(CCCC(=O)c1cccnc1)N=O
inactive: [16] | [2] | [3] | [4] | [5] | [7] | [8] | [9] | [10] | [18]

CCSC(C)CC1CC(=O)C(C(CC)=NOC/C=C/Cl)=C(O)C1 (stereo not drawn)
not listed: [1] | [2] | [6]
inactive: all other assays above

Cc1ccccc1N
not listed: [3] | [16]
inactive: all other assays above

COc1cccc(C=O)c1
inactive: [2] | [3] | [4] | [5] | [7] | [8] | [9] | [10] | [18]

Reference: PubChem BioAssay (EPA / NIEHS)
